Measurements from PubChem BioAssay (NCATS).
Several values for one entry are separate records, joined by “and”; a condition that tells them apart may be missing. Equal values may be shown once. Values without a mark were called inactive. Results filed as inconclusive are left out. Where a call stands in place of a potency, no number is given. Activity calls are given as the source filed them. Unless noted, the call rests on the fitted dose curve; in most records, active means well fitted curve in the direction sought with a large enough effect; inconclusive means small, poorly fitted or top-dose-only effect, or another doubt; inactive means no such curve, though single readings can be large; an effect the other way counts as inactive or inconclusive.

Tests used:
[1] = target: Tyrosine-protein kinase Yes (Homo sapiens) (UniProt P07947); experiment: qHTS for small molecule inhibitors of Yes1 kinase: Primary Screen (AID 686947); further: nearly all actives have a fitted effect of over 60% in size; further: potency means the concentration at half of the fitted maximal effect
Tyrosine-protein kinase Yes (Homo sapiens), sequence (P07947 whole entry, looked up): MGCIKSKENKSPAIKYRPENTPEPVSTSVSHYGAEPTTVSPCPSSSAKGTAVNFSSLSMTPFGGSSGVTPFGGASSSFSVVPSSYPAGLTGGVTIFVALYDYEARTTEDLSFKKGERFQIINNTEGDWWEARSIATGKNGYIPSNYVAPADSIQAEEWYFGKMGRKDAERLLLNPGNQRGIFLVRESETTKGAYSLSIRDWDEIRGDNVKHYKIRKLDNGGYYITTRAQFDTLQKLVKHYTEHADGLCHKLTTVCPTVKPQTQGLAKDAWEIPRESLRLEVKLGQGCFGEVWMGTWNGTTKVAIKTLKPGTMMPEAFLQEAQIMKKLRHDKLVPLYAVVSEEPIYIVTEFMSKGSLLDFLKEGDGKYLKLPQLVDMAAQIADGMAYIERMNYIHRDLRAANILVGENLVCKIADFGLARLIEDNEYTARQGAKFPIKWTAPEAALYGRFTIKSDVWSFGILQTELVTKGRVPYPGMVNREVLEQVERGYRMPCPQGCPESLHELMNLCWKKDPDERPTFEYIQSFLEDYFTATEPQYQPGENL
Outline: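 ADP-Glo luminescence reports ADP formed by 4 nM Yes1 phosphorylating poly(E4Y) (0.3 mg/mL) with 0.1 mM ATP for 60 min at room temperature, following 20 min compound preincubation; normalised between DMSO wells with and without enzyme.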

[2] = qHTS for small molecule inhibitors of Yes1 kinase: Counter Assay (AID 686950);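 further: no kinase present so only ADP-Glo detection of a fixed ADP amount is tested; luminescence from ADP-Glo reporting ADP in a fixed ATP and ADP mixture; series mostly up to about 77 µM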
Outline: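 ADP-Glo luminescence read after a 60 min room-temperature incubation of compound with an ATP/ADP mix (0.08 mM/0.02 mM) and no kinase, following a 20 min compound preincubation. Signal scaled between ATP+ADP (max) and 0.1 mM ATP-only (min) wells; Tris pH 7.5, Mg2+, DTT.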

[3] = qHTS assay for environmental chemicals that activate the Aryl hydrocarbon Receptor (AhR) signaling pathway (AID 651777); conditions: 1A2-DRE human hepatoma cells, luciferase, 24 h; activation: active compounds read high; further: nearly all actives have a fitted effect of over 15% in size; further: potency means the concentration at half of the fitted maximal effect
Outline: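 Quantitative HTS in stably transfected human liver-derived cells whose luciferase gene sits downstream of the CYP1A2 promoter and dioxin response element. After 24 hr exposure at 37 C, One-Glo luminescence was measured.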

[4] = target: Arylsulfatase A (Homo sapiens) (UniProt P15289); experiment: qHTS screen for enhancers of Arylsulfatase A (ASA1): LOPAC Validation Assay (AID 720538); conditions: outcome: dose series up to 57.5 µM
Arylsulfatase A (Homo sapiens), sequence (P15289 whole entry, looked up): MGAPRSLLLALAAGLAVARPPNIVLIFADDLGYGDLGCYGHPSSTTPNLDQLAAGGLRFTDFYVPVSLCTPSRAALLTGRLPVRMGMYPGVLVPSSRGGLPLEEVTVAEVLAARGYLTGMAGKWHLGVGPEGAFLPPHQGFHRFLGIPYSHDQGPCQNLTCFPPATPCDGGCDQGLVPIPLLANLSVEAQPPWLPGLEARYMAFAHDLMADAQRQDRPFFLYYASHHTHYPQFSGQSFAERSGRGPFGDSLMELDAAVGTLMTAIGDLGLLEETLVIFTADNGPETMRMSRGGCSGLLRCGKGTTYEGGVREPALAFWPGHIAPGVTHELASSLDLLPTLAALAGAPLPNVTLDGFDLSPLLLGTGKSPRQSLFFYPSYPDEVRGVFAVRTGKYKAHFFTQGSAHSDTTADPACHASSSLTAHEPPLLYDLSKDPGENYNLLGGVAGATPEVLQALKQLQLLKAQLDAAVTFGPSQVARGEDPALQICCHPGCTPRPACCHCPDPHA
Outline: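 Enhancer assay in patient-derived MLD fibroblasts carrying ASA-I179S: 48 h compound exposure at 37 C, then 14 h room-temperature pNCS turnover (0.5 mM final) in lysis buffer. Read by fluorescence at 525/598 nm after NaOH stop.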

[5] = qHTS assay for small molecule disruptors of the mitochondrial membrane potential - 5 hr assay (AID 651755; calls by dose curve; further: nearly all actives have a fitted effect of over 40% in size; further: potency means the concentration at half of the fitted maximal effect)
Outline: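 Membrane-potential dye readout: red aggregate (540 ex/590 em) versus green monomer (490 ex/535 em) fluorescence after 30 min dye loading, following 5 hr compound exposure at 37C of overnight-plated HepG2 cells.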

[6] = target: Peroxisome proliferator-activated receptor alpha (Homo sapiens) (UniProt Q07869); experiment: qHTS assay for small molecule agonists of the peroxisome proliferator-activated receptor alpha (PPARalpha) signaling pathway (AID 651778); conditions: PathHunter PPARalpha complementation, chemiluminescence, 6 h; active compounds read high
Peroxisome proliferator-activated receptor alpha (Homo sapiens), sequence (Q07869 whole entry, looked up): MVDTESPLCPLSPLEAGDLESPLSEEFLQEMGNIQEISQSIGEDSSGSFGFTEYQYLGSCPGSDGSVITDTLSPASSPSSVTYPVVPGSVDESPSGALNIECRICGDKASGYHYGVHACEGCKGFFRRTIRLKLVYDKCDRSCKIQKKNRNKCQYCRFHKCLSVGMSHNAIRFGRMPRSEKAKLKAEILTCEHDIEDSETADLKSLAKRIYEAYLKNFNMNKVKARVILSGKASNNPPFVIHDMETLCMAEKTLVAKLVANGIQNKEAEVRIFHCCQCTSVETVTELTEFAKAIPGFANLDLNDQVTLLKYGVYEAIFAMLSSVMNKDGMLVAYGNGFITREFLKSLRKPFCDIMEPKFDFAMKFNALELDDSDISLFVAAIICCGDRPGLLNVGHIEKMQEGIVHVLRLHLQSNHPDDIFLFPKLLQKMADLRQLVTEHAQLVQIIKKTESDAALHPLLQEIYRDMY
Outline: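 Chemiluminescence from complemented enzyme reported PPARalpha activation in cells after 6 hr of compound treatment at 37 C. The detection reagent was incubated for 60 min at room temperature, and compounds were scored as agonists.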

[7] = target: Nuclear receptor ROR-gamma (Homo sapiens) (UniProt P51449); experiment: qHTS assay for small molecule antagonists of the retinoid-related orphan receptor gamma (ROR-gamma) signaling pathway (AID 651802); further: nearly all actives have a fitted effect of over 60% in size; further: potency means the concentration at half of the fitted maximal effect
Nuclear receptor ROR-gamma (Homo sapiens), sequence (P51449 whole entry, looked up): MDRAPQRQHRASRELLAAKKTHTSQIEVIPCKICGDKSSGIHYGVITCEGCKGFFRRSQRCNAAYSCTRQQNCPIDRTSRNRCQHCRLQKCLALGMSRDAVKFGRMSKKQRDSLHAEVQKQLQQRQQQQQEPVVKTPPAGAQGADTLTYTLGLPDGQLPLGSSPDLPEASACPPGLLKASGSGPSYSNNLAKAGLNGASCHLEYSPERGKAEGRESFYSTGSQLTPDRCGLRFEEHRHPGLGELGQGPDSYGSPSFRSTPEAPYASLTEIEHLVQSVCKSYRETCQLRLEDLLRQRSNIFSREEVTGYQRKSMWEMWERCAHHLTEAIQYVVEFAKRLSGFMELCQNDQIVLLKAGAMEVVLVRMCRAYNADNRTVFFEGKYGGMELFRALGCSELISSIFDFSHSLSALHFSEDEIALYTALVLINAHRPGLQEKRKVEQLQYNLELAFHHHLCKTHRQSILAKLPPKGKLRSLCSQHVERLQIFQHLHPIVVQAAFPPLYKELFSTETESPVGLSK
Outline: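 Luminescence (One-Glo, 30 min RT) measured 16 h after compound addition and doxycycline induction at 37C. Reporter: RORE-luciferase under TET-inducible ROR-gamma in CHO cells.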

[8] = qHTS for compounds that reverse cellular toxicity of Amyloid beta (A-beta) peptide in yeast: LOPAC Validation Assay (AID 720559)
Outline: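 Rescue of A-beta toxicity was scored as yeast growth by 600 nm absorbance after 48 hr at 30 C with compound. Normalization used DMSO (negative) and equimolar ferric chloride plus clioquinol (positive).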

[9] = target: Tumor necrosis factor (Homo sapiens) (UniProt P01375); experiment: qHTS assay to identify small molecules that stimulate Tumor Necrosis Factor-alpha (TNF-alpha) secretion (AID 651757; active means well fitted curve in the direction sought with a large enough effect in the signal ratio; the % refers to the signal ratio)
Tumor necrosis factor (Homo sapiens), sequence (P01375 whole entry, looked up): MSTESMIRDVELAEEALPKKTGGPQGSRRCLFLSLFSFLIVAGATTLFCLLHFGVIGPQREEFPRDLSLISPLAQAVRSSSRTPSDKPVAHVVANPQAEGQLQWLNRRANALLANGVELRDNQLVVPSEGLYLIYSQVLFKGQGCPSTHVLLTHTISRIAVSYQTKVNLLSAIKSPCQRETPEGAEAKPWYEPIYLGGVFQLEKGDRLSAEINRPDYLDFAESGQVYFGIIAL
Outline: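 Secreted TNF-alpha quantified by TR-FRET sandwich of two labeled anti-TNF-alpha antibodies, incubated 3 hr at room temperature. Preceded by 17 hr, 37 C compound treatment of THP-1 cells at 3000 cells/well.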

[10] = qHTS assay to identify small molecules that stimulate interleukin-8 (IL-8) secretion (AID 651758; active means well fitted activation curve with a large enough effect in the signal ratio; the % refers to the signal ratio)
Outline: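 Secreted IL-8 measured homogeneously by TR-FRET (two labelled anti-IL-8 antibodies, 1-3 h at room temperature) after a 16 h, 37 C compound treatment of THP-1 cells at 2000 cells/well.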

For `CC(=O)N(C)C1(c2ccccc2)CCN(CCC[C@]2(c3ccc(Cl)c(Cl)c3)CCCN(C(=O)c3ccccc3)C2)CC1`, the Potency [1] was “inactive” and the outcome [2] was “inactive”.

In the case of `CC(C)OC(=O)C(C)(C)Oc1ccc(C(=O)c2ccc(Cl)cc2)cc1`, the activation [3] is reported as 2.52% and the outcome [4] is reported as “inactive; inhibitor; fitted 0.151 uM”.

In the case of `O=C(O)CCC1CCC(c2cc(F)ccc2F)(S(=O)(=O)c2ccc(Cl)cc2)CC1` (centres undefined), the Potency [1] is reported as “inactive” and the outcome [2] is reported as “inactive”.

With `CC1=C(/C=C/C(C)=C/C=C/C(C)=C/C(=O)Nc2ccc(O)cc2)C(C)(C)CCC1` the Potency [5] was 18.8 µM (active), the activation [3] was 4.06% and the max response [6] was 8.2%. For the same molecule, the Potency [7] was 26.6 µM (active), the Potency [1] was “inactive” and the outcome [2] was “inactive”. For the same molecule, the outcome [4] was “inactive” and the outcome [8] was “inactive”.

With `OC[C@H]1O[C@@H](n2cnc3c2NC=NC[C@@H]3O)C[C@H]1O` the Potency [1] was 21.8 µM (active) and the outcome [2] was “inactive”.

With `CCCNC(=O)NS(=O)(=O)c1ccc(Cl)cc1` the outcome [9] was “inactive”, the activation [3] was 0.08% and -1.06% and the max response [6] was 5.97% and -0.845%. The Potency [7] was “inactive” and the outcome [8] was “inactive”.

With `CC(=O)O[C@]1(C(C)=O)CC[C@H]2[C@@H]3C=C(Cl)C4=CC(=O)[C@@H]5C[C@@H]5[C@]4(C)[C@H]3CC[C@@]21C` the outcome [9] was “inactive”, the activation [3] was 1.28% and -0.271% and the max response [6] was 0.54% and -4.74%. For the same molecule, the outcome [4] was “inactive” and the outcome [8] was “inactive”.

With `O=C(O)c1cc(O)c2c(c1)C(=O)c1cccc(O)c1C2=O` the Potency [5] was 5.31 µM (active), the activation [3] was 1.52% and the max response [6] was -6.2%. For the same molecule, the Potency [7] was 37.6 µM (active).

In the case of `O=C(Nc1cc(Cl)cc2c1[nH]c1cnccc12)c1cccnc1`, the Potency [1] is reported as “inactive” and the outcome [2] is reported as “inactive”.

Work on `O=C(O)c1cc(-c2ccccc2)nc2ccccc12` yielded an activation [3] of 4.06% and a max response [6] of -3.44%.

In the case of `CO[C@H]1C=CC=C(C)C(=O)NC2=CC(=O)C(NCCN(C)C)=C(C[C@@H](C)C[C@H](OC)[C@@H](O)[C@@H](C)C=C(C)[C@@H]1OC(N)=O)C2=O`, the Potency [1] is reported as “inactive” and the outcome [2] is reported as “inactive”.

In the case of `CC(C)[C@H](CO)Nc1nc(Nc2ccc(C(=O)O)c(Cl)c2)c2ncn(C(C)C)c2n1`, the Potency [1] is reported as 0.0194 µM (active) and the outcome [2] is reported as “inactive”.

In the case of `O=c1[nH]cnc2c1ncn2[C@H]1CC[C@@H](CO)O1`, the Potency [5] is reported as “inactive”, the outcome [9] is reported as “inactive” and the outcome [10] is reported as “inactive”. The activation [3] was -1.42% and 4.55%, the max response [6] was -3.68% and -4.63% and the Potency [7] was “inactive”.

In the case of `O=c1cc(-c2ccc(O)cc2)oc2cc(O)cc(O)c12`, the Potency [5] is reported as 5.96 µM (active), the max response [6] is reported as -4.82% and -0.91% and the outcome [4] is reported as “inactive”. For the same molecule, the outcome [8] was “inactive”.

For `O=C(CCCCCCC(=O)Nc1ccccc1)NO`, the Potency [1] was “inactive”.

With `O=c1cc(-c2ccccc2)oc2cc(O)cc(O)c12` the Potency [3] was 39.8 µM (active) and the max response [6] was -1.65%.

For `CCn1cc(C(=O)O)c(=O)c2ccc(C)nc21`, the max response [6] was -3.78% and -0.0141%, the Potency [7] was “inactive” and the outcome [4] was “inactive”. For the same molecule, the outcome [8] was “inactive”.

In the case of `O=C(O)Cc1cccc2ccccc12`, the outcome [9] is reported as “inactive”, the activation [3] is reported as 0.508% and -1.02% and the max response [6] is reported as -0.727% and -1.42%. For the same molecule, the Potency [7] was “inactive”.

For `CCOC(CN1C(=O)[C@](CC(=O)Nc2ccc(C)cc2)(NC(=O)Nc2ccc(C)cc2)c2ccccc21)OCC`, the Potency [1] was “inactive” and the outcome [2] was “inactive”.

With `O=C1NC(=O)C(c2ccccc2)(c2ccccc2)N1` the outcome [9] was “inactive”, the activation [3] was -0.809% and 0.125% and -0.632% and the max response [6] was -3.11% and -0.24% and -0.609%. For the same molecule, the Potency [7] was “inactive”, the outcome [4] was “inactive” and the outcome [8] was “inactive”.

With `O=c1c(-c2ccc(O)cc2)coc2cc(O)ccc12` the Potency [5] was 21.1 µM (active), the outcome [9] was “inactive” and the max response [6] was 0.0671% and -0.373%. For the same molecule, the Potency [7] was “inactive” and the outcome [4] was “inactive”.

With `O=c1c(O)c(-c2ccc(O)cc2)oc2cc(O)cc(O)c12` the Potency [5] was 8.41 µM (active) and the max response [6] was -3% and -2.05%.
